Compound activity from PubChem BioAssay.
USP7 inh: blocks human USP7 ubiquitin-rhodamine cleavage; purified USP7, Ub-rhodamine cleavage fluorescence; inhibition, % at 20 µM; 47,000 compounds, 0.3% hits; AID 1645854
USP10 block: blocks human USP10 ubiquitin-rhodamine cleavage; inhibition, % at 20 µM; purified USP10, Ub-rhodamine fluorescence, 60 min; AID 1645856; 47,000 compounds, 1.1% hits; Q14694
USP8 inh: blocks human USP8 ubiquitin-rhodamine cleavage; purified USP8, Ub-rhodamine cleavage fluorescence, 30 min; 47,000 compounds, 4.2% hits; P40818; inhibition, % at 20 µM
UCHL1 inh: human UCHL1 deubiquitinase inhibition. P09936. purified UCHL1, Ub-rhodamine cleavage fluorescence. inhibition, % at 20 µM. 47,000 compounds, 0.2% hits
USP17 block: human USP17-like deubiquitinase inhibition. A8MUK1. purified USP17, Ub-rhodamine cleavage fluorescence, 3 h. inhibition, % at 50 µM. 47,000 compounds, 6.5% hits. AID 1645855
USP30 block: human USP30 deubiquitinase inhibition | Q70CQ3 | purified USP30, Ub-rhodamine cleavage fluorescence | inhibition, % at 25 µM | 47,000 compounds, 5.3% hits
Large screens that a line does not name were inactive. Shown are actives, neighbours in structure and some others; about 12% of the full set was active somewhere. Cut-off read from the data, not from the text of the source: active = inhibition above about 30%; inactive = the rest.

COc1ccccc1NC(=O)C1=C(C)Nc2nnnn2C1c1cccnc1 (centres undefined)	none
Cc1cccc(C(=O)Nc2cccc(SC(C(=O)Nc3ccc(Cl)c(C(=O)O)c3)c3ccccc3)c2)c1 (centres undefined)	USP10 block 69, USP8 inh 44, USP17 block 80, USP30 block 47
Cc1cc(C)nc(-n2ncc(C#N)c2NC(=O)c2ccc(Br)cc2)n1	USP8 inh 44
COc1ccccc1/C=C(\C(=O)N1CCN(Cc2ccccc2)CC1)c1ccccc1	USP30 block 39.9
O=c1[nH]c2c(cc1CNCc1cccnc1)c(-c1cccc(F)c1)nn2-c1ccccc1	USP8 inh 68.4
Clc1ccc(OCc2nc(-c3cccnc3)n[nH]2)c(Cl)c1	none
O=C(Oc1ccc(-n2cnnn2)cc1)c1ccccc1Br	USP8 inh 45, USP17 block 33
C/C1=C/C=C/[C@H](C)[C@H](O)[C@@H](C)[C@@H](O)[C@@H](C)[C@H](O)[C@H](C)[C@@H](O)[C@@H](C)/C=C(/C)C(=O)c2c(O)c(C)cc3c2C(=O)C=C(NC1=O)C3=O	USP17 block 50.5
COc1cc2c(=O)n(CCC(=O)NC3CCCC3)c(=O)n(CC(=O)Nc3cccc(Cl)c3)c2cc1OC	USP10 block 31, USP17 block 42
Cc1ccc(C(C)C(=O)N2CCc3nc4ccccc4c(=O)n3CC2)cc1 (centres undefined)	USP30 block 30
O=C(c1cn2cc(Cl)ccc2n1)N1CCC(Cc2ccccc2)CC1	USP30 block 30
CC(OC(=O)CNS(=O)(=O)c1ccc2ccccc2c1)C(=O)Nc1ccc(Cl)cc1Cl (centres undefined)	USP30 block 45.9 (no result: USP17 block)
O=C(Nc1cccc(Cl)c1)N1CCC(c2cc(-c3ccco3)n[nH]2)CC1	USP8 inh 80, USP17 block 64
O=C(NC1CC1)c1cc(-c2cccnc2)n(-c2ccccc2)n1	USP30 block 31
O=C(Cn1nc(-c2ccco2)ccc1=O)Nc1cccc(Br)c1	USP17 block 36.7
Cc1nnc(NC(=O)C2CCN(c3ccc(S(N)(=O)=O)cc3[N+](=O)[O-])CC2)o1	USP7 inh 43, USP10 block 62, UCHL1 inh 36, USP17 block 73
O=C(c1c(F)cccc1F)N1CCN(C(=O)c2cnn3ccccc23)CC1	USP30 block 31
CCN(C(=O)CSc1nnc(Cc2cccc3ccccc23)n1C1CCCCC1)C1CCS(=O)(=O)C1 (centres undefined)	none
CN1C[C@@H]2C[C@H](NS(=O)(=O)c3ccc(F)cc3)CN2Cc2ccccc21	none
CCN(CC)S(=O)(=O)c1ccc2oc(N3CCOCC3)nc2c1	USP8 inh 68.0
COCCCNC(=O)C1c2ccccc2C(=O)N(Cc2ccccc2)C12CCCC2 (centres undefined)	none (no result: USP17 block)
COc1ccccc1NS(=O)(=O)c1ccc(NC(=O)c2cc3c(C)nn(-c4ccccc4)c3s2)cc1	none
CCc1ccc(-c2c3c4n(c(-c5ccc(C)cc5)cn4c2C(=O)Nc2ccc(Cl)cc2)CCCC3)cc1	none
COc1cc(CNc2ncc(-c3cccc([N+](=O)[O-])c3)n2C)cc(OC)c1O	none
O=C(c1n[nH]c2c1CCCC2)N1CCOCC(Cc2cc(=O)[nH]cn2)C1 (centres undefined)	none
COc1cc(C2CCN(C(=O)c3ccccc3)CC2)on1	USP8 inh 32
Fc1cccc(-c2nnc3ccc(SCc4ccccn4)nn23)c1	USP30 block 30.2
O=c1c(S(=O)(=O)N2CCCC2)cccn1Cc1ccccc1F	none
O=S(=O)(c1ccccc1)c1cnc2ccccc2c1N1CCCCC1	USP30 block 31.2
Cc1noc(C2CN(C(=O)/C=C/c3ccc4c(c3)OCO4)C2)n1	USP30 block 32.6
O=C(Nc1cccc(-c2ccc(N3CCOCC3)nn2)c1)c1ccc2ccccc2c1	none
COc1ccc(S(=O)(=O)Nc2cccc(-c3cn4cccc(C)c4n3)c2)cc1OC	none
O=C(Cn1c(=O)n(CC(=O)NC2CCCC2)c(=O)c2ccccc21)Nc1cc(Cl)ccc1Cl	USP8 inh 32, USP17 block 43, USP30 block 65
COc1ccc2c(c1)c([C@H]1CN(Cc3ccccc3)C[C@@H]1NC(C)=O)cn2C	none
CC(=O)c1ccc(NC(=O)CN2CCc3ccccc32)cc1	none
CC(=O)Nc1ccc(-n2cnc(C(=O)NC(C)c3ccccc3)c2)nc1 (centres undefined)	USP17 block 64
Cc1nc(Nc2ncc(C)s2)cc(C2CN(C(=O)Cc3ccccc3)CCO2)n1 (centres undefined)	USP17 block 38, USP30 block 55
Cc1ccc(C(=O)N2CCCC3(CCCC(=O)N3C)C2)cc1F (centres undefined)	none
O=C(Nc1cccnc1)C1Cn2ccnc2C2(CCN(C(=O)NC3CCCC3)CC2)O1 (centres undefined)	none
COc1ccc(CC(=O)N2CCC3(CC2)NCCc2[nH]cnc23)cc1	none
COc1ccc(N2C(=O)[C@@H]3[C@H]4c5ccccc5C=CN4C(C(=O)Nc4ccc5c(c4)OCO5)[C@@H]3C2=O)cc1 (some centres undefined)	USP8 inh 87, USP17 block 64
CC1=C[C@H]2[C@H](C(C)C)CC[C@@](C)(O)[C@H]2CC1=O	none
CSc1ncccc1C(=O)OCc1ccc(Cl)c(Cl)c1	USP17 block 45
O=c1ccc(-c2noc(-c3ccc4cc[nH]c4c3)n2)c[nH]1	USP8 inh 51, USP17 block 59
Cc1ccc(-c2cc(NC(=O)C(C)C)c(=O)n(CC(=O)Nc3ccc(Cl)cc3)n2)cc1	none
Cc1ccc(-n2nc(C(=O)NCc3ccccn3)cc2-c2cccnc2)cc1	none
O=C(O)c1ccc(NS(=O)(=O)c2ccc(N3CCCC3)c([N+](=O)[O-])c2)cc1	none
O=C(Nc1ccccc1)c1ccc(-c2nc(-c3ccc(Cl)cc3)cs2)cc1	none
O=C(c1ccccc1)N1CCCCCC1C1CCN(Cc2ccc([N+](=O)[O-])cc2)CC1 (centres undefined)	none
COc1ccccc1CNC(=O)CCCCn1c(=O)c2ccccc2n(Cc2cc(=O)n3c(C)cccc3n2)c1=O	USP8 inh 45
Cn1c(=O)c2c(-c3ccccc3)n(-c3ccc4c(c3)OCCO4)cc2n(C)c1=O	USP8 inh 74.4, USP17 block 32.2
COc1ccc(NC(=O)Cn2c(CS(=O)(=O)c3ccc(C)cc3)nc3ccccc32)cc1	USP30 block 51
O=C(/C=C/c1ccc2c(c1)OCO2)N1CCCc2ccccc21	USP30 block 45.6
COc1ccc(CC(=O)NCC(=O)N2CCC3(CC2)NCCc2[nH]cnc23)cc1	USP8 inh 33.7
O=C(Nc1ccc(-n2cnc(C(=O)N3CCCCC3)c2)nc1)C1CC1	none
